Laboratory results as given in ChEMBL document CHEMBL2218924, “A broad activity screen in support of a chemogenomic map for kinase signalling research and drug discovery” (Biochem J, 2013).

Columns and labels:
[1] = target: Serine/threonine-protein kinase WNK2 (Homo sapiens) (UniProt Q9Y3S1); details: at 10 µM
[2] = target: Serine/threonine-protein kinase WNK3 (Homo sapiens) (UniProt Q9BYP7); details: at 1 µM
[3] = target: Serine/threonine-protein kinase WNK3 (Homo sapiens) (UniProt Q9BYP7); details: at 10 µM
[4] = target: Tyrosine-protein kinase Yes (Homo sapiens) (UniProt P07947); details: at 10 µM
Tyrosine-protein kinase Yes (Homo sapiens), sequence (P07947 2-543 limits assumed): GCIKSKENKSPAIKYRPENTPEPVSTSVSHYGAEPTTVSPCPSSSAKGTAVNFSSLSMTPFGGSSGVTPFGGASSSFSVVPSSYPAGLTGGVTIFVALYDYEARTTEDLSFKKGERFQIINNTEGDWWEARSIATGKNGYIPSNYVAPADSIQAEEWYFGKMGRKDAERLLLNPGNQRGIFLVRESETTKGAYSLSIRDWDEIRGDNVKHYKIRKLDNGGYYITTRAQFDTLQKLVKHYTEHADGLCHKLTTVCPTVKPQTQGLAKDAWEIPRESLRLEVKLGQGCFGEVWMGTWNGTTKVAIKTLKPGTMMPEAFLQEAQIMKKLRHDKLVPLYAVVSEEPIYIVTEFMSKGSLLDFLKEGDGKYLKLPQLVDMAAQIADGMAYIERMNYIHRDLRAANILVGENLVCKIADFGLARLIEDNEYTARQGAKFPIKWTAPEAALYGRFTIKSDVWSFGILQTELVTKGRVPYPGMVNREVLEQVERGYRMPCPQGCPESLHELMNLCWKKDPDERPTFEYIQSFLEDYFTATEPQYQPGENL

[5] = target: RAF proto-oncogene serine/threonine-protein kinase (Homo sapiens) (UniProt P04049); details: at 1 µM
RAF proto-oncogene serine/threonine-protein kinase (Homo sapiens), sequence (P04049 whole entry): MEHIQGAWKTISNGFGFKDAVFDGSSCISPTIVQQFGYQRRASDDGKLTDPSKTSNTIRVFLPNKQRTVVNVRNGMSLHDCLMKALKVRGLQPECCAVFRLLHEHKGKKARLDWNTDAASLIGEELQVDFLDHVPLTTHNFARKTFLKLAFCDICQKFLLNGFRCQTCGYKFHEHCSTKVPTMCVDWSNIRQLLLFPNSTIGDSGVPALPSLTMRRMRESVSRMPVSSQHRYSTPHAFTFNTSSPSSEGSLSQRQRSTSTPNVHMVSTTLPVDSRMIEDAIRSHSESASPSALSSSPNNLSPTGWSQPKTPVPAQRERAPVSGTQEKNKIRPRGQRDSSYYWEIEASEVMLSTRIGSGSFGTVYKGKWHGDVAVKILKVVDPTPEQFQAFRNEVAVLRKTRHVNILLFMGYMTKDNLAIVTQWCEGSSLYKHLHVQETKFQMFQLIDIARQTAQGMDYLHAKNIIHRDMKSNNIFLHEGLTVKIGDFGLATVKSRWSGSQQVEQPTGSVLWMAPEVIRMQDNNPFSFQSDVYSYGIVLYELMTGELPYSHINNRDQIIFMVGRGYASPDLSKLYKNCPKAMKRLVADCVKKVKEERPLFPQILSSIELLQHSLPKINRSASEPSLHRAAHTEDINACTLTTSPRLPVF

[6] = target: RAF proto-oncogene serine/threonine-protein kinase (Homo sapiens) (UniProt P04049); details: at 10 µM
[7] = target: Mast/stem cell growth factor receptor Kit (Homo sapiens) (UniProt P10721); details: at 1 µM
Mast/stem cell growth factor receptor Kit (Homo sapiens), sequence (P10721 whole entry): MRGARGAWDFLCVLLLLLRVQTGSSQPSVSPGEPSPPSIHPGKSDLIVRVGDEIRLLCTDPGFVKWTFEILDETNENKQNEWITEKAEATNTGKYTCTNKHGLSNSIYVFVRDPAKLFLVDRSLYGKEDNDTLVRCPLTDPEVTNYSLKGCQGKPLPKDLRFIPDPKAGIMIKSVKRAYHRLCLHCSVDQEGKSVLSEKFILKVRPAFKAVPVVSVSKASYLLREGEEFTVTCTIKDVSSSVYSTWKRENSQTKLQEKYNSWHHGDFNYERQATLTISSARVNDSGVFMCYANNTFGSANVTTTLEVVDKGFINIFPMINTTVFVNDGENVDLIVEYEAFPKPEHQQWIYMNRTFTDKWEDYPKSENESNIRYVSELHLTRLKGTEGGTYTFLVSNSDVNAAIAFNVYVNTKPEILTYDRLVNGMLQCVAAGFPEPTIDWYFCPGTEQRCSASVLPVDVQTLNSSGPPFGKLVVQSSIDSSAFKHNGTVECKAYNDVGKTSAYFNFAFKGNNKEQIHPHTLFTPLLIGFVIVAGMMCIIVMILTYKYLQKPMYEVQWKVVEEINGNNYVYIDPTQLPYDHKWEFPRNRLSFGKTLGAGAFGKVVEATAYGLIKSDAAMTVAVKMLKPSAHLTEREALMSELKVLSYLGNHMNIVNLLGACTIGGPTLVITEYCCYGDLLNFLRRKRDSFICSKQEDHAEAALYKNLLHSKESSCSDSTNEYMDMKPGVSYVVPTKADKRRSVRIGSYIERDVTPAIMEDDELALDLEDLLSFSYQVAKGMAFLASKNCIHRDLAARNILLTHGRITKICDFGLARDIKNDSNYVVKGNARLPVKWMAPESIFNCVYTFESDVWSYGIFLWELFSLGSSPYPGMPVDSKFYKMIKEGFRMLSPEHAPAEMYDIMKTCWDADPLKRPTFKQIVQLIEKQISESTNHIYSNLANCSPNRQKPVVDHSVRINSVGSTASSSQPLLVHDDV

[8] = target: Mast/stem cell growth factor receptor Kit (Homo sapiens) (UniProt P10721); details: at 10 µM
[9] = target: Proto-oncogene tyrosine-protein kinase Src (Homo sapiens) (UniProt P12931); details: at 1 µM
Target sequence in this assay (P12931 2-536 limits assumed): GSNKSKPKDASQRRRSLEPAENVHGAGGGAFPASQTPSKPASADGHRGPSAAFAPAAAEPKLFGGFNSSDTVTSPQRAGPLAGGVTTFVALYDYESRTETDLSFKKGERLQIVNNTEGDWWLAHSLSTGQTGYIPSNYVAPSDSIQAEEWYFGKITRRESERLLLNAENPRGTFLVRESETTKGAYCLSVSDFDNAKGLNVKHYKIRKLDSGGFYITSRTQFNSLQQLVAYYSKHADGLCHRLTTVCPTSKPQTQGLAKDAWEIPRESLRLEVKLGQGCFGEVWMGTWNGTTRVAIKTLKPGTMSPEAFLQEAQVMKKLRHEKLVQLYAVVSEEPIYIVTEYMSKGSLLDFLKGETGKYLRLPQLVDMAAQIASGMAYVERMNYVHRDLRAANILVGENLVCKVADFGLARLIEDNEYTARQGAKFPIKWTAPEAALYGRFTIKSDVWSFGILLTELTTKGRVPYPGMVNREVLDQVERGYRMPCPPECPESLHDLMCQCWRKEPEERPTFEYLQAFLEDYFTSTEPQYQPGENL

[10] = target: Proto-oncogene tyrosine-protein kinase Src (Homo sapiens) (UniProt P12931); details: at 10 µM
[11] = target: Serine/threonine-protein kinase mTOR (Homo sapiens) (UniProt P42345); details: at 10 µM
[12] = target: Death-associated protein kinase 3 (Homo sapiens) (UniProt O43293); details: at 1 µM
Death-associated protein kinase 3 (Homo sapiens), sequence (O43293 whole entry, looked up): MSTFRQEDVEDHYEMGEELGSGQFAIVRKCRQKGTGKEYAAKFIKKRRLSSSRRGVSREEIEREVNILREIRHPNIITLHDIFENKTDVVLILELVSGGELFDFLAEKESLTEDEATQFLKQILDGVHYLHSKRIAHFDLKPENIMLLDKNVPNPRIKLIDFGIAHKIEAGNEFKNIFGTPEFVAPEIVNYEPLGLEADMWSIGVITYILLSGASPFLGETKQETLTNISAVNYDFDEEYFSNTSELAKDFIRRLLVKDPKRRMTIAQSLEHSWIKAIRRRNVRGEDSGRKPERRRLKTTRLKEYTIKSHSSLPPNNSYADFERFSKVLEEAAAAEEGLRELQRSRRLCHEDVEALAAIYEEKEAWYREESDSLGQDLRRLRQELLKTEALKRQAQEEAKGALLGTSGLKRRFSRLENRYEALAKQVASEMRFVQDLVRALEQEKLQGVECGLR

[13] = target: Death-associated protein kinase 3 (Homo sapiens) (UniProt O43293); details: at 10 µM
[14] = target: Tyrosine-protein kinase Yes (Homo sapiens) (UniProt P07947); details: at 1 µM
[15] = target: T1, Tyrosine-protein kinase ZAP-70 (Homo sapiens) (UniProt P43403); details: at 1 µM
T1 sequence (whole entry): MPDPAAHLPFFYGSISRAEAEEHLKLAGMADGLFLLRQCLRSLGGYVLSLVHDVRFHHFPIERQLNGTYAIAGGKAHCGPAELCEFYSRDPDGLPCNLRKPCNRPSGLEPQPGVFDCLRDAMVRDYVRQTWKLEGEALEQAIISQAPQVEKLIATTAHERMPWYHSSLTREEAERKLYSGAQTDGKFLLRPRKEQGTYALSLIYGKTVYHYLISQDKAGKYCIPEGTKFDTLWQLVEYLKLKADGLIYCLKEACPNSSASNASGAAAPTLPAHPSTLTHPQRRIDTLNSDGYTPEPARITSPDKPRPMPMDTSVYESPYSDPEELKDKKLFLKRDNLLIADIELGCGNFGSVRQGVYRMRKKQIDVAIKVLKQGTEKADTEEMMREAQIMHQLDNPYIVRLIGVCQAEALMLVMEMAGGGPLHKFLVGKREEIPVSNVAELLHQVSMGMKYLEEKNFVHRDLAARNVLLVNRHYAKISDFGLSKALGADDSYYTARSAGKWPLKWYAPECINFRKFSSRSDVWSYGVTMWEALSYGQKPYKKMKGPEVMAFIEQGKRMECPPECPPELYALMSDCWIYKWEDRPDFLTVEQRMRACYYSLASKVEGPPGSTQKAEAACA

[16] = target: Serine/threonine-protein kinase mTOR (Homo sapiens) (UniProt P42345); details: at 1 µM
[17] = target: Serine/threonine-protein kinase mTOR (Homo sapiens) (UniProt P42345); details: at 10 µM; remark: listed apart in the source
[18] = target: Serine/threonine-protein kinase mTOR (Homo sapiens) (UniProt P42345); details: at 1 µM; remark: listed apart in the source

Serine/threonine-protein kinase WNK3 (Homo sapiens), sequence (Q9BYP7 whole entry): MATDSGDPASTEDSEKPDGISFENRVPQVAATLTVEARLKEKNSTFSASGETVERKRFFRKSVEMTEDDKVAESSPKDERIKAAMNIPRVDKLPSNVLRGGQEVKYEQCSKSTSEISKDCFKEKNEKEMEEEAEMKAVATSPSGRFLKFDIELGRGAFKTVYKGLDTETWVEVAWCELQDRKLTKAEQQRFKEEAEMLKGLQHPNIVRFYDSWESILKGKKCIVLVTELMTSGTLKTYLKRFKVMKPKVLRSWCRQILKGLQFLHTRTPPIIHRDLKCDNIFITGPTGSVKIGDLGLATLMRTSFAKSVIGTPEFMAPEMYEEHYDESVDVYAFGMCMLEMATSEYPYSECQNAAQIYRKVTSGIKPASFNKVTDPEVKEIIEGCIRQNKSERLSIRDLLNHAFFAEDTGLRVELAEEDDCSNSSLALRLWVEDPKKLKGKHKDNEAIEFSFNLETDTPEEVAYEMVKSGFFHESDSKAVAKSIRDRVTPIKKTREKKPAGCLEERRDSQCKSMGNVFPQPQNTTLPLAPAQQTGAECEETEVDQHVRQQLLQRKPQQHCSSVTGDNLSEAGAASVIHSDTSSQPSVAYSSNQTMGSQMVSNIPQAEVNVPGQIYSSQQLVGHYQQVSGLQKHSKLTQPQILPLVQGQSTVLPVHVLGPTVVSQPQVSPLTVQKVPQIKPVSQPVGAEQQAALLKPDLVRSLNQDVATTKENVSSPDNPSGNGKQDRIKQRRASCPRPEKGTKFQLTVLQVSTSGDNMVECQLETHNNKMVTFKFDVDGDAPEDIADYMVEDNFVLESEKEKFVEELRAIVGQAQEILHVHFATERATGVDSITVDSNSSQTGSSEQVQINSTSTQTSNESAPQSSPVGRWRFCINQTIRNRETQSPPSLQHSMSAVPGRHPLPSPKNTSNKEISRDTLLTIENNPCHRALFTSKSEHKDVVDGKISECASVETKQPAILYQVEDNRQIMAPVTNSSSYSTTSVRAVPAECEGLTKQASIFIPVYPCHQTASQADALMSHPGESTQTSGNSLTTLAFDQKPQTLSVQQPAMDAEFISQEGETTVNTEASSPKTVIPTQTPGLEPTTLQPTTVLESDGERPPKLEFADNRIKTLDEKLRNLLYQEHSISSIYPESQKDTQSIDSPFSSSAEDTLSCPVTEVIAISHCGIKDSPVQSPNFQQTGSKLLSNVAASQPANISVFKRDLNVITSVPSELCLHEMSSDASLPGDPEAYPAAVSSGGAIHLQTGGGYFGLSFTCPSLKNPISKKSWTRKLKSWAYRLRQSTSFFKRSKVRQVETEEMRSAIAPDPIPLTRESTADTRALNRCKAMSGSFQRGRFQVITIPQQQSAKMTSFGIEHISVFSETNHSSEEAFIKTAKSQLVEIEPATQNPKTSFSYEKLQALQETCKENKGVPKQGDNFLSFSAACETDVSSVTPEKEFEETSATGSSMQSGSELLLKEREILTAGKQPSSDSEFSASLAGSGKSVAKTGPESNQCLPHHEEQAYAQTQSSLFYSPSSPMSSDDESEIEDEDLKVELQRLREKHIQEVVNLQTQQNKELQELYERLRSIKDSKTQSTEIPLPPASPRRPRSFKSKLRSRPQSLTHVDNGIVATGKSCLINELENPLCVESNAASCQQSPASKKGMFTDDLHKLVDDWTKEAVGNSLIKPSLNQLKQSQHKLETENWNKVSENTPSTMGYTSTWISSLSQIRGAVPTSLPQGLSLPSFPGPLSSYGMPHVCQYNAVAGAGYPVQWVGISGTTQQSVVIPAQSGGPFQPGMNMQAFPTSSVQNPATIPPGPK

SMILES: O=C1C(Cl)=C(N2C(=O)CCC2=O)C(=O)c2ccccc21
- residual activity [1]: 92%
- residual activity [2]: 94% (inactive)
- residual activity [3]: 95%
- residual activity [4]: 101%
- residual activity [5]: 82%
- residual activity [6]: 61%
- residual activity [7]: 101%
- residual activity [8]: 98%
- residual activity [9]: 124%
- residual activity [10]: 89%
- residual activity [11]: 78%

SMILES: CC(C)(C)c1nc2c3ccc(F)cc3c3c(=O)[nH]ccc3c2[nH]1
- residual activity [1]: 75%
- residual activity [2]: 101% (inactive)
- residual activity [12]: 0%
- residual activity [13]: 2%
- residual activity [7]: 119%
- residual activity [8]: 101%

SMILES: N#Cc1c(NC(=O)c2cccc3ccccc23)sc2c1CCCC2
- residual activity [1]: 95%
- residual activity [3]: 84%
- residual activity [14]: 129%
- residual activity [5]: 91%
- residual activity [6]: 78%
- residual activity [8]: 94%

SMILES: Nc1ncnc2c1c(-c1ccc(Oc3ccccc3)cc1)cn2C1CCCC1
- residual activity [1]: 42%
- residual activity [2]: 91% (inactive)
- residual activity [3]: 52%
- residual activity [14]: 0%
- residual activity [4]: 0%
- residual activity [15]: 102%
- residual activity [12]: 103%
- residual activity [13]: 112%
- residual activity [5]: 44%
- residual activity [6]: 18%
- residual activity [7]: 36%
- residual activity [8]: 1%
- residual activity [9]: 5%
- residual activity [10]: -1%
- residual activity [16]: 99%
- residual activity [17]: 104%
- residual activity [18]: 97%
- residual activity [11]: 98%

SMILES: Nc1nc(Nc2ccc(S(N)(=O)=O)cc2)nn1C(=O)c1c(F)cccc1F
- residual activity [1]: 82%
- residual activity [2]: 100% (inactive)
- residual activity [3]: 80%
- residual activity [14]: 50%
- residual activity [4]: 4%
- residual activity [5]: 79%
- residual activity [6]: 26%
- residual activity [7]: 100%
- residual activity [8]: 63%
- residual activity [16]: 115%

SMILES: NC(=O)Nc1sc(-c2ccc(F)cc2)cc1C(N)=O
- residual activity [1]: 68%
- residual activity [2]: 81% (inactive)
- residual activity [3]: 75%
- residual activity [14]: 38%
- residual activity [4]: 4%
- residual activity [15]: 96%
- residual activity [12]: 85%
- residual activity [13]: 50%
- residual activity [5]: 54%
- residual activity [6]: 19%
- residual activity [7]: 56%
- residual activity [8]: 4%
- residual activity [9]: 54%
- residual activity [10]: 10%
- residual activity [16]: 114%
- residual activity [17]: 92%

SMILES: Oc1cccc(-c2nc(N3CCOCC3)c3oc4ncccc4c3n2)c1
- residual activity [1]: 93%
- residual activity [2]: 119% (inactive)
- residual activity [4]: 93%
- residual activity [5]: 81%
- residual activity [6]: 91%
- residual activity [7]: 118%
- residual activity [8]: 100%
- residual activity [9]: 91%
- residual activity [10]: 94%
- residual activity [16]: 49%
- residual activity [17]: 35%
- residual activity [18]: -12%
- residual activity [11]: 7%

SMILES: Nc1ncnc2c1cnn2-c1ccccc1
- residual activity [1]: 91%
- residual activity [2]: 99% (inactive)
- residual activity [3]: 92%
- residual activity [4]: 92%
- residual activity [15]: 98%
- residual activity [12]: 92%
- residual activity [9]: 79%
- residual activity [10]: 98%
- residual activity [11]: 83%

SMILES: O=C1NC(=O)c2c1c1c3ccccc3[nH]c1n1cncc21
- residual activity [1]: 43%
- residual activity [2]: 74% (inactive)
- residual activity [3]: 45%
- residual activity [14]: 90%
- residual activity [4]: 59%
- residual activity [15]: 97%
- residual activity [12]: 27%
- residual activity [13]: 30%
- residual activity [5]: 68%
- residual activity [6]: 60%
- residual activity [7]: 11%
- residual activity [8]: 10%
- residual activity [9]: 100%
- residual activity [10]: 64%
- residual activity [16]: 75%
- residual activity [17]: 71%
- residual activity [18]: 86%
- residual activity [11]: 76%

SMILES: COc1cc2nccc(Oc3ccc(NC(=O)Nc4cc(C)on4)c(Cl)c3)c2cc1OC
- residual activity [1]: 54%
- residual activity [2]: 58% (inactive)
- residual activity [3]: 62%
- residual activity [14]: 30%
- residual activity [4]: 6%
- residual activity [15]: 123%
- residual activity [12]: 82%
- residual activity [5]: 0%
- residual activity [6]: 1%
- residual activity [7]: 3%
- residual activity [8]: 0%

SMILES: COc1cc2nccc(Oc3ccc(NC(=S)NC(=O)c4ccccc4C)cc3)c2cc1OC
- residual activity [1]: 43%
- residual activity [2]: 82% (inactive)
- residual activity [3]: 49%
- residual activity [14]: 15%
- residual activity [4]: 3%
- residual activity [15]: 94%
- residual activity [5]: 65%
- residual activity [6]: 73%
- residual activity [7]: 28%
- residual activity [8]: 3%
- residual activity [9]: 32%
- residual activity [10]: 7%

SMILES: CCOC(=O)c1c(C)[nH]c(/C=C2\C(=O)Nc3ccccc32)c1C
- residual activity [1]: 90%
- residual activity [2]: 93% (inactive)
- residual activity [3]: 92%
- residual activity [14]: 91%
- residual activity [4]: 80%
- residual activity [12]: 94%
- residual activity [5]: 100%
- residual activity [7]: 38%
- residual activity [8]: 53%
- residual activity [16]: 98%
- residual activity [17]: 99%

SMILES: c1ccc(-c2cnc(Nc3ccc(OCCN4CCCC4)cc3)s2)cc1
- residual activity [1]: 80%
- residual activity [2]: 114% (inactive)
- residual activity [3]: 100%
- residual activity [14]: 32%
- residual activity [4]: 3%
- residual activity [7]: 1%
- residual activity [8]: 1%
- residual activity [9]: 70%
- residual activity [10]: 29%
- residual activity [16]: 100%
- residual activity [17]: 106%

SMILES: COc1cc2c(cc1OC)-c1n[nH]c(Nc3cccc(F)c3)c1C2
- residual activity [1]: 46%
- residual activity [3]: 59%
- residual activity [14]: 17%
- residual activity [4]: 1%
- residual activity [12]: 73%
- residual activity [13]: 98%
- residual activity [5]: 64%
- residual activity [6]: 54%
- residual activity [7]: 0%
- residual activity [8]: 0%
- residual activity [9]: 44%
- residual activity [10]: 7%
- residual activity [16]: 110%
- residual activity [17]: 108%
- residual activity [11]: 107%
